Screen size: about 340,000 compounds; about 2,800 (0.82%) were called active.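 The calls were made as follows: active = B-score under library mean minus 4 SD, starting fluorescence ratio at most library mean plus 5 SD; inactive = the rest.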 The list comes from a sample in which actives are over-represented; it also holds similar structures and randomly drawn compounds.

In this assay the target is Potassium channel subfamily K member 3 (Homo sapiens) (UniProt O14649). As to the kind of experiment: blockers of TASK1 two-pore potassium channel – CHO cells, FluxOR thallium flux, B-score, primary screen (AID 602410).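 As to B-score: more negative B-score means stronger inhibition of thallium flux through KCNK3.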 To be noted: CHO-KCNK3 thallium flux, FluxOR fluorescence, at 10 µM; hits give low values.
Potassium channel subfamily K member 3 (Homo sapiens), sequence (O14649 whole entry, looked up): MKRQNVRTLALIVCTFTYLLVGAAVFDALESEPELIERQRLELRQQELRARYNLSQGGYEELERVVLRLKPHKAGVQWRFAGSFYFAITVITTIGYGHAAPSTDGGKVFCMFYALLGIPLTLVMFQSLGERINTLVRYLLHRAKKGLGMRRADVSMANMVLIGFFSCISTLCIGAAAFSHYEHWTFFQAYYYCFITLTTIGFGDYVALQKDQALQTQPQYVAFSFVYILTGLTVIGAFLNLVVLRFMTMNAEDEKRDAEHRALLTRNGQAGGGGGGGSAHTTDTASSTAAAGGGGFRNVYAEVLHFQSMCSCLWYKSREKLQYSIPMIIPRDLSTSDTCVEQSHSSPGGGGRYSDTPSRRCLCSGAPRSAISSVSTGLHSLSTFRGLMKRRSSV
Turning to `CCCCc1nc2ccccc2c(NC(=O)CN2CCN(C)CC2)c1CCC`, the B-score entry is “inactive”.
Next, `COc1ccc(CNc2ncnc3ccccc23)cc1`: “inactive”; `COc1ccccc1C(=O)NCC(=O)NCCSc1ccc(Br)cc1`: “inactive”; `CC(C)OCCCNC(=O)c1ccc(C2SCC(=O)N2Cc2ccco2)cc1` (stereo unspecified): “inactive”.
Next, `COc1ccccc1N1CCN(c2nc(C)cc(=O)[nH]2)CC1`: “inactive”; `O=C(c1ccccc1F)N(Cc1ccccc1)Cc1ccccc1`: “inactive”.
Regarding `CCC1CCCCN1C(=S)NC(=O)c1ccco1` (stereo unspecified), the B-score result is “inactive”.
Next, `CC(=O)N1CCCc2cc(S(=O)(=O)CCC(=O)N3CCN(c4ccccc4)CC3)ccc21`: “inactive”; `NS(=O)(=O)c1ccc(N2C(=O)C3C4CC(C(Br)C4Br)C3C2=O)cc1` (stereo unspecified): “inactive”.
For `O=C1c2ccccc2C(Nc2ccc3c(c2)OCCO3)N1Cc1ccco1` (stereo unspecified), the B-score result is “inactive”.
In the case of `COc1ccc(Oc2cn[nH]c2-c2ccc(OC)cc2O)cc1`, the B-score entry was “inactive”.
The value for `COc1ccc(C(C)=O)cc1COc1ccc(Cl)c(C)c1` was -10.4 (active).
Next, `O=C(COC(=O)/C=C/c1ccc(S(=O)(=O)N2CCCCCC2)cc1)NCc1ccccc1Cl`: “inactive”; `CCOC(=O)[C@@H]1[C@H]2COc3ccc(Br)cc3[C@H]2N2C(=O)N(c3ccc(C)cc3)C(=O)[C@@]12C`: “inactive”; `Cc1[nH]c(C)c(S(=O)(=O)N2CCN(c3cccc(C(F)(F)F)c3)CC2)c1C(=O)N1CCCC1`: “inactive”.
As for `O=C(O)Cc1csc(NC(=O)CSc2nnnn2-c2ccc(O)cc2)n1`, the B-score result is “inactive”.
The value for `Cc1nn(CC(=O)NCc2ccccn2)c(C)c1[N+](=O)[O-]` was “inactive”.
Next, `Cc1ccc2nc(NC(=O)C3CSC4(C)CCC(=O)N34)sc2c1` (stereo unspecified): “inactive”; `CCOc1ccc(Br)cc1S(=O)(=O)Nc1ccc(C(=O)OC(C)C(=O)N(C)c2ccccc2)cc1` (stereo unspecified): “inactive”.
For `CCN(CC)CCN(C(=O)c1cc(Cl)sc1Cl)c1nc2cc3c(cc2s1)OCO3`, the B-score is -8.98 (active).
Take `COc1ccccc1C(c1nnnn1C(C)(C)C)N1CCN(Cc2ccccc2)CC1` (stereo unspecified): the B-score was -8.94 (active).
As to `COC(=O)c1ccccc1Sc1c(/C=N/OCc2ccc(Cl)cc2)c(C(F)(F)F)nn1C`, the B-score entry was “inactive”.
The value for `COCCNc1cc(-c2ccccc2)nc2cc(-c3cccc(F)c3)nn12` was -8.74 (active).
The value for `CC(=O)Nc1ccc(NC(=O)COC(=O)c2ccccc2C(=O)c2ccccc2)cc1` was “inactive”.
Consider `COc1cccc(CN(C)CC(O)COC(c2ccccc2)c2ccccc2C)c1` (stereo unspecified), for which the B-score is -12.7 (active).
The value for `CC(=O)c1c(C)[nH]c(C(=O)Nc2cc(S(=O)(=O)N(C)C)ccc2C)c1C` was “inactive”; that for `CC(c1ccccn1)N(CCN(C)C)C(=S)Nc1ccccc1F` (stereo unspecified) was “inactive”; that for `CC(Oc1cccc(NC(=O)c2cccs2)c1)C(=O)c1ccccc1` (stereo unspecified) was -11.3 (active).
On to `CC1(C)Cc2ccccc2-c2nnc(-c3cccc(O)c3)n21`, for which the B-score result is “inactive”.
`CCn1cc(C(=O)NCCCN2CCCCCC2)c(=O)c2cc(S(=O)(=O)N3CCc4ccccc4C3)ccc21`: the B-score entry is “inactive”.
Next, `Cc1nonc1C1CCCN1C(=O)c1cc(COc2cccc(C(F)(F)F)c2)on1` (stereo unspecified): -9.02 (active); `COc1ccc(Cc2nnc(N/N=C/c3ccccc3O)[nH]c2=O)cc1OC`: “inactive”; `O=[N+]([O-])c1cc([N+](=O)[O-])c(Oc2cc(F)cc(F)c2F)cc1NN1CCCCC1`: “inactive”.
Next, `O=C(CCn1nnc2ccccc21)OCC(=O)c1ccc([N+](=O)[O-])cc1`: “inactive”; `CC(C)c1ccccc1OCC(O)CN(CC(O)COc1cccc2ccccc12)C(C)C` (stereo unspecified): -9.21 (active).
Take `O=C(CSc1nc2ccccc2c(=O)n1Cc1ccc(F)cc1)NCC1CCCO1` (stereo unspecified): the B-score entry is “inactive”.
Next, `CCOc1ccc(OCC)c(NC(=O)C(NS(=O)(=O)c2ccc3c(c2)oc(=O)n3C)C(C)C)c1` (stereo unspecified): “inactive”.
As for `CCC(C)Sc1nc2c(c(=O)[nH]c(=O)n2C)n1CC(O)COc1cccc2ccccc12` (stereo unspecified), the B-score result is “inactive”.
The value for `COc1ccccc1N1CCN(C(=O)c2cc3c(-c4ccc(Cl)cc4)nn(C)c3s2)CC1` was -10.1 (active); that for `CCCCn1c(N)c(N(CCOC)C(=O)c2cccc(S(=O)(=O)N3CCCCC3)c2)c(=O)[nH]c1=O` was “inactive”; that for `O=C(COC(=O)c1cccs1)NCc1cccs1` was “inactive”.
For the compound `CCOC(=O)CNC(=O)CSc1ccc2nnc(-c3cccnc3)n2n1`, the B-score entry is “inactive”.
On to `Cc1ccc(C(C)C)cc1OCC(=O)Nc1ccccc1N1CCCC1`, for which the B-score result is “inactive”.
As for `Cc1cc(NC(=O)Nc2ccc(Cl)cc2)n(-c2ccccc2)n1`, the B-score was -10.7 (active).
In the case of `COC(=O)c1ccc(COC(=O)C2CCN(S(=O)(=O)c3c(Cl)cccc3Cl)CC2)o1`, the B-score is -10.8 (active).
Next, `O=C(NC1CC1)C1CCCN(C(=O)NC2CCCCC2)C1` (stereo unspecified): “inactive”; `CN(C)CCCN1C(=O)CSC1c1ccc([N+](=O)[O-])cc1` (stereo unspecified): “inactive”.
The value for `CCCC(=O)Nc1cccc(NC(=S)NC(=O)C(C)Oc2ccc(Cl)cc2Cl)c1` (stereo unspecified) was “inactive”; that for `Cc1cc(OCC(=O)NC2CCN(C)CC2)ccc1[N+](=O)[O-]` was “inactive”; that for `CC(C(=O)NCC1CCCCC1)N(C)Cc1cccc(Cl)c1` (stereo unspecified) was -8.9 (active).
On to `CN(C(=O)CSc1nnc(-c2ccc(C(C)(C)C)cc2)n1C)C1CCS(=O)(=O)C1` (stereo unspecified), for which the B-score result was “inactive”.
The value for `CC1CCc2sc(C(=O)NCC(c3ccco3)N3CCCCC3)cc2C1` (stereo unspecified) was “inactive”; that for `O=C(OCC(O)C(O)COC(=O)c1ccccc1)c1ccccc1` (stereo unspecified) was “inactive”.
As for `COc1ccccc1Oc1ccc(N2CC(C(=O)OCC(=O)c3ccc(F)cc3)CC2=O)cc1` (stereo unspecified), the B-score result was “inactive”.
The value for `N#C/C(=C\c1ccccc1)c1n[nH]c(Cn2cncn2)n1` was “inactive”; that for `Cc1nc2ccccc2cc1OCc1ccc(F)cc1` was -11.4 (active); that for `Cc1nc2cccnc2nc1C` was “inactive”.
The value for `NC(=O)C1CCN(C(=O)CC2C(=O)NCCN2Cc2cccc(Oc3ccccc3)c2)CC1` (stereo unspecified) was “inactive”; that for `O=C(C1CC(=O)N(c2ccc(Br)cc2)C1)N1CCCC1` (stereo unspecified) was “inactive”; that for `C/C(=N\Nc1ccc([N+](=O)[O-])cc1)c1ccc(-n2nncc2C(C)(C)C)cc1` was “inactive”.
`FC(F)(F)c1cccc(-c2cc3ccccc3nc2N2CCCC2)c1`: the B-score is -9.37 (active).
Next, `CC(NC(=S)Nc1ccccc1)C(c1cccs1)N1CCOCC1` (stereo unspecified): “inactive”.
Next, `COc1ccc(-c2cc(C(=O)N(C)Cc3ccc(OC)c(OC)c3OC)c3ccccc3n2)cc1OC`: “inactive”; `Cc1nc(CNS(=O)(=O)c2cc([N+](=O)[O-])ccc2C)cs1`: “inactive”.
For the compound `COc1ccc(C(CCNCc2ccccc2F)c2ccc(F)cc2)cc1` (stereo unspecified), the B-score entry was “inactive”.
Next, `Cc1cccc(N=C2NC(=O)CS2)c1C`: “inactive”; `CC(=O)c1ccccc1OCc1ccc(C(=O)c2ccccc2)cc1`: -15.7 (active).
The value for `CCNC(=O)CC1C(=O)N(c2ccc(OC)cc2)C(=S)N1CCc1ccncc1` (stereo unspecified) was “inactive”; that for `Cc1ccc(NCc2n[nH]c(=S)n2-c2ccccc2)cc1Cl` was “inactive”; that for `O=C(CCl)N(Cc1cccc([N+](=O)[O-])c1)c1cccc(Cl)c1` was “inactive”.
Next, `COc1cc(C(=O)NCC(=O)N2CC=C(c3ccccc3)CC2)cc(OC)c1OC`: “inactive”; `O=C(COC(=O)Cn1[nH]c(=O)c2ccccc2c1=O)Nc1ncc(Cl)cc1Cl`: “inactive”.
Regarding `COc1ccc(CNC(=O)C2CCC(CNc3c(N4CCOCC4)c(=O)c3=O)CC2)cc1` (stereo unspecified), the B-score entry is “inactive”.
The value for `CCOC(=O)CSc1nc2c(sc(=S)n2CCc2ccccc2)c(=O)n1Cc1ccco1` was -9.18 (active).
The value for `CS(=O)(=O)N(CC(=O)N1CCc2ccccc2C1)c1ccc(Br)cc1` was “inactive”.
For `Cc1ccc(OCCC(=O)Nc2ccc(S(=O)(=O)Nc3nccs3)cc2)cc1`, the B-score result is “inactive”.
Next, `CCN1CCN(C(=O)N[C@@H](C(=O)N[C@@H]2C(=O)N3C(C(=O)O)=C(CSc4nnnn4C)CS[C@H]23)c2ccc(O)cc2)C(=O)C1=O`: “inactive”; `FC(F)(F)c1cc(-c2cccs2)nc(NCc2ccco2)n1`: “inactive”.
Take `O=C1c2ccccc2C2=Nc3ccccc3SC(c3ccccc3F)C12` (stereo unspecified): the B-score was -12.4 (active).
On to `Cc1noc(C)c1S(=O)(=O)N(CC(=O)Nc1ccc2c(c1)OCCO2)c1ccc(C(C)C)cc1`, for which the B-score entry was “inactive”.
`Cc1ccc(NC(=O)COC(=O)CNC(=O)c2ccc(Cl)cc2Cl)cc1S(=O)(=O)N1CCOCC1`: the B-score was -10.7 (active).
On to `CCN1CCN(C(=O)Cn2nc(C)n3c(cc4c(OC)cccc43)c2=O)CC1`, for which the B-score result was “inactive”.
On to `CCc1ccc(C(=O)CSc2nnc(C)c(=O)[nH]2)cc1`, for which the B-score result is “inactive”.
Consider `CCOC(=O)N1CCN(C(=O)c2ccc3c(c2)N(Cc2ccc(C)cc2)CCS3)CC1`, for which the B-score result is “inactive”.
Next, `COC(=O)c1nc(NC(=O)c2ccc(C(C)(C)C)cc2)n[nH]1`: “inactive”.
On to `COc1ccc(NC(=O)CN(C)C(=O)/C=C/c2cn(Cc3ccccc3)nc2-c2cccnc2)cc1`, for which the B-score entry is “inactive”.
Next, `CC(C)(C)c1nnc(N/N=C/c2ccc(O)cc2)n(N)c1=O`: “inactive”; `NC(=S)Nc1c(Cl)cccc1Cl`: “inactive”.
The value for `Cc1c(C(=O)NC2CCCCC2)oc2ccccc12` was “inactive”; that for `CC(C)n1c(O)c(N=Nc2ccccn2)c2ccccc21` was “inactive”.
The value for `CCOc1ccccc1Oc1cn[nH]c1-c1ccc(OC)cc1O` was -8.87 (active).
`CCc1cccc(NC(=O)C2CCCN(S(=O)(=O)c3ccc4[nH]c(=O)ccc4c3)C2)c1` (stereo unspecified): the B-score entry is “inactive”.
Consider `Cc1ccc(S(=O)(=O)NCc2cn3ccsc3n2)c(C)c1`, for which the B-score was -20.8 (active).
Next, `CCC(C)(C)n1nnnc1C(c1ccc(OC)c(OC)c1)N1CCN(C(=O)c2ccco2)CC1` (stereo unspecified): “inactive”; `C=CCn1c(SCc2ccc(C(=O)NCCO)cc2)nc2ccccc2c1=O`: “inactive”; `S=C(NCCc1ccccc1)N1CCn2cccc2C1c1ccncc1` (stereo unspecified): “inactive”.
As to `CCC(=O)c1ccc(OC(=O)/C=C/c2cc(OC)c(OC)c(OC)c2)cc1`, the B-score entry is “inactive”.
Next, `Cc1cc(C(=O)NCCc2ccc(Cl)cc2)n(-c2ccccc2)n1`: “inactive”.
Next, `COCCCNCCOCCOc1ccc(Cl)cc1Br`: “inactive”; `CC(=O)Nc1cccc(OCC(=O)/C=C2\N(C)c3ccccc3C2(C)C)c1`: -8.91 (active); `Cc1ccc(CN(CC(=O)NCC2CCCO2)S(=O)(=O)c2ccc(C)cc2)cc1` (stereo unspecified): “inactive”.

Values taken from PubChem BioAssay AID602410 (Johns Hopkins Ion Channel Center, 2012).
